Results published in PubChem BioAssay (NCI).
The panel holds about 83,000 compounds, 20% with a hit somewhere; the sample as a whole holds those more often.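 Assay: single dose, 48 h. Readout: percent growth (0 = no net growth; negative = cell death). Active: <10.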 A number with no mark means an inactive call. The source made the active and inactive calls.

How the values were obtained:
Assay in all cases: NCI-60 one-dose screen, 48 h (100 = growth as untreated, 0 = no growth, -100 = all killed)
Conditions in all cases: 10 µM unless noted
SR leukemia = system: SR leukemia
RPMI-8226 leukemia = system: RPMI-8226 leukemia
OVCAR-8 ovarian = system: OVCAR-8 ovarian
OVCAR-5 ovarian = system: OVCAR-5 ovarian
OVCAR-4 ovarian = system: OVCAR-4 ovarian
SK-OV-3 ovarian = system: SK-OV-3 ovarian
IGROV1 ovarian = system: IGROV1 ovarian
OVCAR-3 ovarian = system: OVCAR-3 ovarian
HS 578T breast = system: HS 578T breast
NCI/ADR-RES ovarian = system: NCI/ADR-RES ovarian
T-47D breast = system: T-47D breast
BT-549 breast = system: BT-549 breast
MDA-MB-435 melanoma = system: MDA-MB-435 melanoma
SW-620 colon = system: SW-620 colon
MCF7 breast = system: MCF7 breast
HCT-116 colon = system: HCT-116 colon
HCC-2998 colon = system: HCC-2998 colon
KM12 colon = system: KM12 colon

| SMILES | growth (SR leukemia) | growth (RPMI-8226 leukemia) | growth (OVCAR-8 ovarian) | growth (OVCAR-5 ovarian) | growth (OVCAR-4 ovarian) | growth (SK-OV-3 ovarian) | growth (IGROV1 ovarian) | growth (OVCAR-3 ovarian) | growth (HS 578T breast) | growth (NCI/ADR-RES ovarian) [%] | growth (T-47D breast) | growth (BT-549 breast) | growth (MDA-MB-435 melanoma) | growth (SW-620 colon) | growth (MCF7 breast) | growth (HCT-116 colon) | growth (HCC-2998 colon) | growth (KM12 colon) |
| --- | --- | --- | --- | --- | --- | --- | --- | --- | --- | --- | --- | --- | --- | --- | --- | --- | --- | --- |
| O=C(CCN1CCCC1)Nc1ccc2c(NCCc3ccccc3)c3ccccc3nc2c1 | -16.1% (active) | -41.9% (active) | 3.23% (active) | 7.44% (active) | -24.6% (active) | -6.92% (active) | -6.54% (active) | -37.8% (active) | -25.1% (active) | 71.5 | 1.89% (active) | -15.3% (active) | -92.1% (active) | -44.9% (active) | -19.4% (active) | -38.2% (active) | -56.8% (active) | -15.6% (active) |
| CCN1C(=O)/C(=C/C(=O)OC)S/C1=N\NC(=O)c1cc2ccc1/C=C\c1ccc(cc1)/C=C\2 | -13.4% (active) | -14.3% (active) | 92.6% | 100% | 89.6% | 125% | 88.4% | 92.9% | 99% | 86.5 | 94.2% | 92.3% | 99.3% | 8.79% (active) | 43.7% | 49.5% | 105% | 85% |
| COc1ccc(/C=C/c2nc(Nc3cccc(NC(C)=O)c3)c3ccccc3n2)cc1 | 64.7% | 89.3% | 84.5% | 86.8% | 104% | 99.5% | 99.7% | 97.7% | 89.1% | 90 | 70% | 92.1% | 85.2% | 92.1% | 49.9% | 81.3% | 88.4% | 83.2% |
| O=C(NCCc1ccccc1)Nc1ccc2cc3ccc(NC(=O)NCCc4ccccc4)cc3nc2c1 | -30.2% (active) | 49.1% | 23.8% | 50.6% | 62.6% | 41.4% | 48.2% | 19.2% | -26.2% (active) | 105 | 29.7% | 70.6% | -13.7% (active) | 1.33% (active) | 0.969% (active) | -32.5% (active) | -8.17% (active) | 47.7% |
| CN1C(=O)NC(c2ccc3c(c2)OCO3)C=C1c1ccccc1 (stereo unspecified) | 23.3% | 65.5% | 93.6% | 93.9% | 97.5% | 94.1% | 78.7% | 91.1% | 101% | 98.8 | 78.6% | 90% | 97.5% | 78.3% | 49.9% | 78% | 110% | 88.2% |
| O=C(c1ccccc1)N1N=C(c2ccc(-n3ccc(C(F)(F)F)n3)c(F)c2)CC1c1ccc[nH]1 (stereo unspecified) | 104% | 101% | 104% | 104% | 116% | 141% | 108% | 116% | 107% | 100 | 90.6% | 110% | 102% | 108% | 96.4% | 105% | 112% | 104% |
| O=C(Nc1ncc(Cc2cc(Cl)ccc2Cl)s1)c1cccs1 | 22.9% | 57.2% | 74.4% | 73.9% | 80% | 72.1% | 59.3% | 65.2% | 74.3% | 34.7 | 44.8% | 74.6% | 4.2% (active) | 48.5% | 32.5% | 35.3% | 58.4% | 31.2% |
| COc1ccc(C(=O)CSc2nc(-c3cc(OC)ccc3OC)cc(-c3ccc(Cl)cc3)c2C#N)cc1 | 65.3% | 78.5% | 61.2% | 81.2% | 24.8% | 33.3% | 62.4% | 98.1% | 57.8% | 77.5 | 32.3% | 10.8% | 26% | 50.7% | 46.5% | 30.2% | 78.3% | 48.3% |
| O=C(C[n+]1cccc2ccccc21)c1ccc(O)c(O)c1 | 7.71% (active) | 17.4% | 49.2% | 88% | 55.1% | 120% | 48.5% | 35.7% | 90.6% | 75.4 | 42% | 65.7% | 88.1% | 23.8% | 21.8% | 5.16% (active) | 90.4% | 100% |
| CC1=CCC(OC(=O)C(C)(O)CCC(O)(C(=O)OC2(C)C=CC(O)(C(C)C)CC2)C(C)C)(C(C)C)CC1 (stereo unspecified) | 103% | 107% | 105% | 108% | 109% | 105% | 101% | 108% | 105% | 108 | 93.9% | 114% | 104% | 103% | 97.9% | 101% | 112% | 108% |
| CCNC(=O)Oc1ccc(/C(=C(\C)c2ccccc2)c2ccc(OCCN(CC)CC)cc2)cc1 | 26.1% | 74.6% | 78.3% | 88.2% | 80.8% | 83.9% | 84.3% | 93.7% | 69% | 85 | 46.3% | 76.1% | 71% | 82.6% | 28.8% | 55.7% | 91.5% | 72.1% |
| Cc1cc2nc3c4ccc(Br)cc4n(CCN(C)C)c3nc2cc1C | -2.61% (active) | -30.4% (active) | 21.6% | 25.1% | 12.3% | 33.8% | 4.76% (active) | 21.1% | 53.9% | 17 | 21.6% | 57.5% | 18.3% | 0.693% (active) | 0.513% (active) | 9.24% (active) | 17% | 23.8% |
